Assay outcomes: PubChem BioAssay, National Center for Advancing Translational Sciences (NCATS)
Most compounds without a hit are left out; they make up all but 19% or so of the library.
DT40 TDP1 no CPT: qHTS for Inhibitors of human tyrosyl-DNA phosphodiesterase 1 (TDP1): qHTS in cells in absence of CPT. Potency, µM (titrated, usually from 46.2 µM), hits mostly inhibitors. hit rate 15% among 420,000. DT40 Tdp1-/- hTDP1 cells, no CPT, ATP luminescence, 48 h. AID 686978, 2013; further: nearly all actives have a fitted effect of over 55% in size
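Readout: luminescence from CellTiter-Glo after 30 min in the dark at RT. Cells: DT40 Tdp1-/- with stable hTDP1, 400/well. Exposure: compounds alone, ≥48 hr, 37 °C.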
MCF10A rerep: A quantitative high throughput screen for small molecules that induce DNA re-replication in MCF 10a normal breast cells. MCF 10A DNA re-replication, Hoechst nuclear intensity, 48 h. Potency, µM (doses to about 46.1 µM), actives largely listed as activators. hit rate 2.9% among 350,000. AID 624296, 2012; further: nearly all actives have a fitted effect of over 50% in size
SW480 rereplic: A quantitative high throughput screen for small molecules that induce DNA re-replication in SW480 colon adenocarcinoma cells | SW480 DNA re-replication, Hoechst DNA content imaging, 48 h | Potency, µM (titrated, usually from 46.1 µM), usual class: activators | hit rate 1.8% among 340,000 | AID 624297, 2012; further: nearly all actives have a fitted effect of over 55% in size
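Quantitative HTS format with DMSO vehicle controls; 48 hr drug incubation at 37 C, then 40 min Hoechst staining and scanning imager measurement at 405 nm excitation.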
IL1B secr inh: qHTS for Inhibitors of Inflammasome Signaling: IL-1-beta AlphaLISA Primary Screen. THP-1 LPS/ATP IL-1B secretion, AlphaLISA, 16 h; hits give low values. activity change, % at 57.5 µM. hit rate 4.7% among 360,000. AID 743279, 2014; in the data active means activity change below about -50%; inconclusive means mostly about -30% to -49%
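THP-1 cells pretreated 1 hr with compounds (up to 57.5 uM final), then stimulated with LPS (250 ng/mL final) plus ATP (1.25 mM final); secreted IL-1B measured by AlphaLISA after 16 hr, decreased signal indicating inhibition.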
Chronic BCR inh: qHTS Assay to Find Inhibitors of Chronic Active B-Cell Receptor Signaling; ABC-DLBCL IkBa-CBG/CBR reporter, luminescence ratio, 4 h; Potency, µM (top dose mostly 46.1 µM), usual class: inhibitors; hit rate 0.05% among 340,000; active means well fitted inhibition curve with a large enough effect in the signal ratio, with a control signal flat, not every such curve was filed as active; inconclusive means small, poorly fitted or top-dose-only effect, or effect the other way, or a change in a side signal; the % refers to the signal ratio
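TMD8 ABC-DLBCL cells carrying doxycycline-inducible green luciferase fused to IkappaBalpha plus unfused red luciferase were exposed to compounds (up to 46 uM) for 4 hrs at 37C. Activity came from the overlap-corrected green/red luminescence ratio.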
TDP1 cell CPT: qHTS for Inhibitors of human tyrosyl-DNA phosphodiesterase 1 (TDP1): qHTS in cells in presence of CPT; hit rate 12% among 420,000; AID 686979, 2013; chicken DT40 Tdp1-/-;hTDP1 cells + 20 nM CPT, ATP luminescence, 48 h; Potency, µM (highest dose often 46.2 µM), hits mostly inhibitors; further: nearly all actives have a fitted effect of over 55% in size
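Chicken DT40 Tdp1-/- cells stably complemented with human TDP1 were seeded at 400 cells/well in medium containing 20 nM camptothecin, exposed to pin-transferred compounds, and grown at 37 °C for at least 48 hr. Viability was read as ATP luminescence.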
Large screens that a line does not name were inactive. Unless noted, the call rests on the fitted dose curve; in most records, active means well fitted curve in the direction sought with a large enough effect; inconclusive means small, poorly fitted or top-dose-only effect, or another doubt; inactive means no such curve, though single readings can be large; an effect the other way counts as inactive or inconclusive.

N#Cc1nc(-c2ccc(OCc3ccc(Cl)cc3)cc2)oc1NCc1cccnc1	DT40 TDP1 no CPT inconclusive, MCF10A rerep 11µM, Chronic BCR inh inconclusive
CCC1CN(C(=O)N2CCC(C(=O)NCc3ccccc3C)CC2)c2ccccc2O1 (configuration not stated)	DT40 TDP1 no CPT 21µM, TDP1 cell CPT 18µM
O=S(=O)(NC1CCCCC1)c1ccc(Cl)s1	MCF10A rerep 20.6µM, SW480 rereplic inconclusive, Chronic BCR inh inconclusive, TDP1 cell CPT inconclusive
COc1cccc(CN(C)C(=O)c2cc(S(=O)(=O)N3CCN(c4ccccc4)CC3)ccc2Cl)c1	DT40 TDP1 no CPT 16.4µM, TDP1 cell CPT 23.1µM
Cc1ccc(-n2nc3c(=O)n(CC(=O)NCCc4ccccc4C)nc(C)c3c2C)cc1	DT40 TDP1 no CPT inconclusive, TDP1 cell CPT inconclusive
O=C(N/N=C/c1cc([N+](=O)[O-])ccc1O)NC12CC3CC(CC(C3)C1)C2	DT40 TDP1 no CPT inconclusive, MCF10A rerep inconclusive, TDP1 cell CPT inconclusive (no result: SW480 rereplic)
CNc1cncc(-c2ccc(F)cc2F)n1	IL1B secr inh inconclusive (no result: MCF10A rerep, SW480 rereplic, Chronic BCR inh)
CCCN(C(=O)C(=O)Nc1ccc2nc3n(c(=O)c2c1)CCCCC3)c1ccc(OCC)cc1	DT40 TDP1 no CPT 13µM, MCF10A rerep inconclusive, TDP1 cell CPT 13µM
O=C(NC1CCCCC1)C(c1cccnc1)N(C(=O)c1csnn1)c1ccccc1 (configuration not stated)	none
N/C(=N\C(=S)Nc1ccccc1)c1ccccc1	DT40 TDP1 no CPT 16µM, Chronic BCR inh inconclusive, TDP1 cell CPT inconclusive
COc1ccc(-c2nc3ncccc3o2)cc1NC(=O)c1cccs1	DT40 TDP1 no CPT 15µM, MCF10A rerep inconclusive
CC(Oc1cccc(Cl)c1)C(=O)Nc1nc(-c2ccccn2)cs1 (configuration not stated)	DT40 TDP1 no CPT 5.2µM, SW480 rereplic 6.5µM, IL1B secr inh -101, Chronic BCR inh inconclusive, TDP1 cell CPT 3.3µM
O=C(O)CCCNS(=O)(=O)c1cccc2nsnc12	none
CCOc1ccc(C2=NC(c3ccc(OC)cc3)=Nc3ccc(Cl)cc3N2)cc1	DT40 TDP1 no CPT 20.6µM, TDP1 cell CPT inconclusive (no result: MCF10A rerep, SW480 rereplic, IL1B secr inh, Chronic BCR inh)
CCn1nnnc1SCC(=O)N1c2ccccc2Sc2ccccc21	DT40 TDP1 no CPT inconclusive, TDP1 cell CPT inconclusive
COc1ccc(CNC(=O)CN2CCN(C(c3ccccc3)c3ccccc3)CC2)cc1	DT40 TDP1 no CPT inconclusive, MCF10A rerep inconclusive, SW480 rereplic inconclusive, IL1B secr inh -64.3, TDP1 cell CPT 18.4µM
COc1ccc(C(CNC(=O)c2cccc(S(=O)(=O)Nc3ccccc3OC)c2)N2CCCCC2)cc1 (configuration not stated)	DT40 TDP1 no CPT inconclusive, SW480 rereplic inconclusive, TDP1 cell CPT 18µM (no result: Chronic BCR inh)
COc1cccc(CNC(=O)c2c(C)nn(-c3cccc(C)c3)c2-n2cccc2)c1	DT40 TDP1 no CPT 14.6µM, TDP1 cell CPT inconclusive (no result: MCF10A rerep, SW480 rereplic, IL1B secr inh, Chronic BCR inh)
CCCCCOc1ccc(C(C)(O)C(CN2CCOCC2)c2ccccc2)cc1 (configuration not stated)	DT40 TDP1 no CPT 20.6µM, MCF10A rerep inconclusive, IL1B secr inh inconclusive, TDP1 cell CPT inconclusive
COc1ccccc1-c1cncnc1N1CCN(C)CC1	none (no result: MCF10A rerep, SW480 rereplic, IL1B secr inh, Chronic BCR inh)
CCN(CC(=O)NCc1ccc(Cl)cc1)C(=O)c1ccc2cc(OC)ccc2c1	DT40 TDP1 no CPT 13µM, TDP1 cell CPT inconclusive
COc1ccc(CCNC(=O)c2ccc3c(c2)N(Cc2ccccc2C)C(=O)c2ccccc2S3)cc1OC	DT40 TDP1 no CPT 3.66µM, TDP1 cell CPT 3.26µM (no result: MCF10A rerep, SW480 rereplic, IL1B secr inh)
CC(C)COC(=O)N1C[C@H](O)C[C@H]1C(=O)Nc1ccc(Cl)cc1	none
Cc1ccc(S(=O)(=O)/N=C(\CCl)N2CCOCC2)cc1	DT40 TDP1 no CPT 16µM, MCF10A rerep inconclusive, SW480 rereplic inconclusive, IL1B secr inh -52, Chronic BCR inh inconclusive, TDP1 cell CPT 15µM
COc1ccc(N2C(=S)NC3c4cc(Cl)ccc4OC2(C)C3C(=O)N(C)C)cc1 (configuration not stated)	DT40 TDP1 no CPT inconclusive, MCF10A rerep inconclusive, SW480 rereplic inconclusive, Chronic BCR inh inconclusive, TDP1 cell CPT 29µM
COc1cc(OC)c2ccc(=O)oc2c1C(CC(=O)N1CCCC(C)C1)c1ccc2c(c1)OCO2 (configuration not stated)	DT40 TDP1 no CPT inconclusive, TDP1 cell CPT inconclusive
COc1ccccc1-c1cc(C(F)(F)F)nc(N2CCCCC2)n1	Chronic BCR inh inconclusive
CCOC(=O)c1ccccc1NC(=O)c1ccc2c(Cl)c3c(nc2c1)CCC3	none (no result: MCF10A rerep, SW480 rereplic, IL1B secr inh, Chronic BCR inh)
CN(C)c1ccc(C(O)Cc2nc3ccccc3n2C)cc1 (configuration not stated)	IL1B secr inh -54
CC(=O)c1ccc(NS(=O)(=O)c2cccc(C(=O)Nc3ccccc3C(=O)O)c2)cc1	DT40 TDP1 no CPT inconclusive
O=C(O)c1ccc(Sc2nnc(-c3cccc(Br)c3)o2)c([N+](=O)[O-])c1	none
Cn1nc(C(=O)NCCN2Cc3ccccc3OC(c3ccsc3)C2)c2ccccc2c1=O (configuration not stated)	none (no result: MCF10A rerep, SW480 rereplic, IL1B secr inh, Chronic BCR inh)
C=C(C)Cn1c(N2CCC(Cc3ccccc3)CC2)nc2c1c(=O)[nH]c(=O)n2C	DT40 TDP1 no CPT inconclusive, TDP1 cell CPT inconclusive
COc1ccc(C(=O)OCC(=O)c2ccc3c(c2)NC(=O)CO3)cc1S(=O)(=O)N1CCOCC1	none
CCCCNC(=O)c1ccccc1C(=O)NCCCC	DT40 TDP1 no CPT 29.1µM, MCF10A rerep inconclusive, SW480 rereplic inconclusive, TDP1 cell CPT 29.1µM
C=C1[C@@H](O)[C@@H]2O[C@]3(CC[C@H](/C=C/[C@@H](C)[C@@H]4CC(C)=CC5(O[C@H](C[C@@](C)(O)C(=O)OC)CC[C@H]5O)O4)O3)CC[C@H]2O[C@@H]1[C@@H](O)C[C@H](C)[C@H]1OC2(CCCCO2)CC[C@H]1C (some centres not stated)	DT40 TDP1 no CPT 0.92µM, MCF10A rerep inconclusive, SW480 rereplic inconclusive, TDP1 cell CPT 0.58µM
O=C(Nc1nnc(C2CC2)o1)c1ccc(S(=O)(=O)N2CCCc3ccccc32)cc1	DT40 TDP1 no CPT inconclusive, TDP1 cell CPT 4.6µM
CN(C)c1ccc(N=Cc2nc(-c3ccccc3)oc2O)cc1	none
CC(=O)Nc1cnc(/C=C\CCCO)cn1	none (no result: MCF10A rerep, SW480 rereplic, Chronic BCR inh)
COc1cc(OC)c2ccc(=O)oc2c1C(CC(=O)N1CCCC1)c1ccc2c(c1)OCO2 (configuration not stated)	DT40 TDP1 no CPT inconclusive, TDP1 cell CPT inconclusive
CCN(CC)S(=O)(=O)c1ccc(C(=O)NNC(=O)c2cccs2)cc1	none
CCN(CC)S(=O)(=O)c1ccc(C(=O)NC(=S)N2CCCCC2C)cc1 (configuration not stated)	DT40 TDP1 no CPT 16µM, TDP1 cell CPT inconclusive (no result: MCF10A rerep, SW480 rereplic, Chronic BCR inh)
